Assay type in all cases: functional
For assay [1], the target named is Solute carrier family 2, facilitated glucose transporter member 1 (Homo sapiens) (UniProt P11166). Nature of the assay: ST_JUDE_LEISH: Cytotoxicity at 2uM final concentration against transgenic Leishmania Mexicana promastigotes LmGLUT1 that are glucose transport deficient and complemented with the human glucose transporter GLUT1. Activity is measured by DNA content using SYBR green in vitro.

The target of assay [2] is Hexose transporter 1 (Plasmodium falciparum) (UniProt O97467). Nature of the assay: ST_JUDE_LEISH: Cytotoxicity at 2uM final concentration against transgenic Leishmania Mexicana promastigotes LmPfHT that are glucose transport deficient and complemented with the Plasmodium falciparum hexose transporter. Activity is measured by DNA content using SYBR green in vitro.
Assay [3] has as its target Glucose transporter (Leishmania mexicana) (UniProt O61059). Nature of the assay: ST_JUDE_LEISH: Cytotoxicity at 2uM final concentration against transgenic Leishmania Mexicana promastigotes LmGT2 that are glucose transport deficient and complemented with the L. Mexicana glucose transporter 2. Activity is measured by DNA content using SYBR green in vitro.

For 35 molecules, inhibition results are on record in ChEMBL document CHEMBL3433997, “St. Jude Leishmania screening dataset” (2016).

Sequence of Solute carrier family 2, facilitated glucose transporter member 1 (Homo sapiens) (P11166 whole entry): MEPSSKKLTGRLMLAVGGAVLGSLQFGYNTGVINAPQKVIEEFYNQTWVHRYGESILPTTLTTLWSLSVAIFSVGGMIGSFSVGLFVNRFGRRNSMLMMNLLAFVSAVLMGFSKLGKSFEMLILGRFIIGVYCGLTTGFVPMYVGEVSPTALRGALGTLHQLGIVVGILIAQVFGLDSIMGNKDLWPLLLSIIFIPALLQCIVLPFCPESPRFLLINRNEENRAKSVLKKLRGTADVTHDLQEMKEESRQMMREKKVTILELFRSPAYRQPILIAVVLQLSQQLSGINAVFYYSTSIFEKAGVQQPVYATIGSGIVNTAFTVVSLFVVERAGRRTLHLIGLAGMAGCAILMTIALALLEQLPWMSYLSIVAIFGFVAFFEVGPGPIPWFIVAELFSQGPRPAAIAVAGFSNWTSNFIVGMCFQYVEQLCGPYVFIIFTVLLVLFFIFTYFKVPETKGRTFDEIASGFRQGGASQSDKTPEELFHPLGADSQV

A word on the inhibition: it is the change of the read-out against control, counted positive when it falls. `CCCc1cnc2nc(N)nc(N)c2c1C`: the values for the inhibition in assay [1], in assay [2] and in assay [3] were -2.96%, -0.62% and 0.34%, respectively.

Consider `O=C(Nc1ccc(N2CCNCC2)nc1)c1oc(-c2ccccc2)nc1C(F)(F)F`, for which the inhibition was found to be 2.9% in assay [1], 3.6% in assay [2] and 0.32% in assay [3].

Take `Cc1ccccc1-c1cc(=O)c2cc(NC(=O)c3cccs3)ccc2o1`: the inhibition in assay [1] was 3.19%; in assay [2], 1.54%; in assay [3] it was -8.62%.

Regarding `CCn1c(-c2nonc2N)nc2c(-c3cccc(NC(=O)NC45CC6CC(CC(C6)C4)C5)c3)ncc(OCCCN)c21`, the inhibition in assay [1] was determined as 2.53%; in assay [2], 1.83%; in assay [3] it was 2.53%.

On to `Cc1cccn2c(=O)c3cc(C(=O)NC4CCCCC4)c(=N)n(CCCn4ccnc4)c3nc12`, for which the inhibition in assay [1] is -2.65%; in assay [2], -2.23%; in assay [3], -4.98%.

With `CC(CN(C)C)C(=O)Nc1ccc(-c2ccc(-c3nc4cc(F)ccc4[nH]3)cc2)cc1` (stereo not given), the figures for the inhibition in assay [1], in assay [2] and in assay [3] were 5.33%, 1.98% and 2.85%, respectively.

Regarding `Cc1cc(C)c(C)c(S(=O)(=O)N2CCCCC(c3ccc(F)c(F)c3)=N2)c1C`, the inhibition is 2.94% in assay [1], -0.61% in assay [2] and 6.62% in assay [3].

With `O=C(NCc1ccc(Cl)c(Cl)c1)c1ccc(-c2nc3cc(F)c(F)cc3[nH]2)cc1`, the values for the inhibition in assay [1], in assay [2] and in assay [3] were 0.21%, 0.14% and -0.73%, respectively.

Consider `CCc1cn(CCS(C)(=O)=O)c2ccc(C(=O)N[C@@H](Cc3ccccc3)[C@H](O)CNC(C)(C)CCCC(C)C)cc12`, for which the inhibition in assay [1] came to 5.26%; in assay [2] it was 4.33%; in assay [3], 6.22%.

Regarding `CCCCc1ccc(CCNCCCCCCNCCc2ccc(O)c(O)c2)cc1`, the inhibition is 0.01% in assay [1], -0.03% in assay [2] and -1.2% in assay [3].

Turning to `CC(C)CCN1CCC(Oc2ccc(NC(=O)c3ccccc3)cc2Cl)CC1`, the inhibition in assay [1] was determined as 1.25%; in assay [2], 3.09%; in assay [3], 2.86%.

Regarding `Cc1cc(NC(=O)c2cccs2)ccc1OC1CCN(Cc2ccc(F)cc2)CC1`, the inhibition in assay [1] amounted to 1.65%; in assay [2], 2.76%; in assay [3] it was 5.08%.

As to `CC(C)COc1ccc(Cl)cc1Cc1ccc(-c2nc3ccc(F)c(F)c3[nH]2)o1`, the inhibition in assay [1] was 0.98%; in assay [2] it was -1.63%; in assay [3], 0.57%.

Regarding `CCOC(=O)NCCSC(C)(C)[C@H](NC(=O)[C@H](Cc1cc2ccccc2s1)[C@H](CC)N(O)C=O)C(=O)Nc1nccs1`, the inhibition in assay [1] was 0.32%; in assay [2], 0.28%; in assay [3] it was -0.04%.

In the case of `Cc1ccc(C(=O)Nc2ccc(C)c(OC3CCN(Cc4ccco4)C3)c2)cc1` (stereo not given), the inhibition in assay [1] amounted to 0.19%; in assay [2], 1.86%; in assay [3] it was 7.13%.

Regarding `Oc1ccc(CCNc2nc(NCCOc3cccc4ccccc34)nc(N3CCNCC3)n2)cc1`, the inhibition in assay [1] stood at 3.36%; in assay [2] it was 0.4%; in assay [3], 2.56%.

For the molecule `CCN(CC)CCCC(C)Nc1ccnc2cc(Cl)ccc12` (stereo not given), the inhibition in assay [1] was found to be 1.44%; in assay [2], 1.5%; in assay [3], 1.51%.

As to `Cc1cc(Cl)c(S(=O)(=O)NC(C)(C)C)cc1OCC(=O)NC1CCCCC1`, the inhibition in assay [1] was -0.97%; in assay [2], 0.93%; in assay [3], 0.34%.

Consider `CNC(=O)/C=C/c1cc(NC(=O)Nc2ccnc3c(Br)cccc23)ccc1OC`, for which the inhibition in assay [1] is 3.51%; in assay [2], 2.22%; in assay [3] it was 0.98%.

As to `O=c1cc(NCCCNCc2[nH]c3cc(Cl)cc(Cl)c3c2Cn2cccn2)[nH]c2ccccc12`, the inhibition in assay [1] was 0.47%; in assay [2], -1.31%; in assay [3], 1.93%.

For the molecule `Cc1cc(Nc2ccccc2)nc(Nc2ccccc2)n1`, the inhibition in assay [1] is 9.14%; in assay [2], 8.33%; in assay [3] it was 1.86%.

Regarding `O=C(Nc1ccc(-c2ccc(-c3nc4cc(C(F)(F)F)ccc4[nH]3)s2)cc1)c1ccoc1`, the figures for the inhibition in assay [1], in assay [2] and in assay [3] were 0.13%, -0.79% and -1.02%, respectively.

Regarding `CN(C)c1ccc(-c2ccc(C(=O)NC3CCN(Cc4ccc(F)cc4)CC3)s2)cc1`, the values for the inhibition in assay [1], in assay [2] and in assay [3] were 5.83%, -1.68% and 3.76%, respectively.

For `O=C(Nc1ccc(OC(F)(F)F)cc1)Nc1ccc([N+](=O)[O-])cc1`, the inhibition in assay [1] was found to be 1.82%; in assay [2], 2.15%; in assay [3] it was 1.9%.

As to `Cc1cnc(NCC2CCCCC2)nc1N[C@@H](CO)C(=O)Nc1ccccc1`, the figures for the inhibition in assay [1], in assay [2] and in assay [3] were 1.68%, 2.03% and -0.71%, respectively.

For `CC(C)[C@H](NC(=O)c1ccc(O)c(-c2cccc(C(F)(F)F)c2)c1)C(=O)NC1CCCc2ccccc21` (stereo not given in full), the results for the inhibition in assay [1], in assay [2] and in assay [3] were 3.9%, 2.89% and 0.81%, respectively.

`CC(C)N1CCN(C(CN2CCN(CCCOc3ccc4nonc4c3)CC2)c2ccc(F)cc2)CC1` (stereo not given): the results for the inhibition in assay [1], in assay [2] and in assay [3] were -0.47%, -1.18% and -1.91%, respectively.

As for `O=c1c(Br)c(C(F)(F)F)[nH]c2ccc(Oc3ccccc3)cc12`, the results for the inhibition in assay [1], in assay [2] and in assay [3] were 2.41%, 2.75% and 2.63%, respectively.

Turning to `CN1CCCN(Cc2cccc(-c3ccc(NC(=O)c4ccc(Cl)cc4)cc3)c2)CC1`, the figures for the inhibition in assay [1], in assay [2] and in assay [3] were 55.2%, 50.2% and 21.9%, respectively.

With `Cc1noc(C)c1CN1CCCN(c2ccc3c(c2)CCN(Cc2ccc(-c4ncc[nH]4)cc2)CC3)CC1`, the inhibition in assay [1] came out at 1.29%; in assay [2], 3.6%; in assay [3], 1.65%.

Consider `CCOC(=O)c1c(C)noc1Nc1cccc(C)c1C`, for which the inhibition in assay [1] is -3.16%; in assay [2] it was -1.56%; in assay [3], -4.02%.

With `Cc1cc2c(cc1C(F)(F)F)N(C(=O)Nc1cc(C(=O)NC3CCN(Cc4ccccc4)C3)cc(C(F)(F)F)c1)CC2` (stereo not given), the inhibition was determined as 6.43% in assay [1], 6.1% in assay [2] and 7.35% in assay [3].

As for `CC(=O)Nc1nc(C(=O)Nc2ccc(-c3ccc(-c4nc5cccc(C)c5[nH]4)cc3)cc2)cs1`, the inhibition in assay [1] stood at 10.7%; in assay [2], 9.18%; in assay [3] it was 6.38%.

For `CCNC1=NC2=C(CC(C(C)(C)C)CC2)C2(CCC(C(C)(C)C)CC2)S1` (stereo not given), the inhibition in assay [1] was 4.57%; in assay [2] it was 4.3%; in assay [3], 1.15%.

`O=C(c1ccc(-c2ccc(-c3nc4ccccc4[nH]3)s2)cc1)N1CCCCC1CN1CCC(O)C1` (stereo not given): the figures for the inhibition in assay [1], in assay [2] and in assay [3] were 3.07%, 2.95% and 4.01%, respectively.
